Test results taken from PubChem BioAssay.
Active and inactive are the calls of the source.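 How the source made its calls, unless noted: active means inhibition above 20% together with a positive visual image hit; inconclusive means visual image hit but inhibition not above 20%; inactive means no visual image hit.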

Experiment: inhibitors of TNFa-induced NFkB p65 translocation, primary screen, imaging, HUVEC, MLSMR starter and 10KST1 sets (AID 438);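 further: compound added about 3h40 before a 20 min TNFalpha stimulation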;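 on inhibition: signal is the nuclear over cytoplasmic p65 intensity ratio per well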
Conditions: HUVEC TNFa-induced p65 nuclear translocation; cell count: measured here: nuclei count (cytotoxicity indicator), at 2.08 µM; inhibition: at 2 µM, stronger effect = higher value, 0% TNFa-plus-vehicle, 100% no-TNFa wells

Row | Compound | cell count | inhibition
1 | CCc1nc(NCCCN2CCOCC2)c2oc3ccccc3c2n1 | 573 | -4.4% (inactive)
2 | CCOC(=O)N1CCN(C(=O)CSc2cc(C)nc3c(-c4ccccc4OC)c(C)nn23)CC1 | 543 | -9.8% (inactive)
3 | O=C1c2ccccc2C(=O)N1CNc1ccccc1 | 425 | -2.7% (inactive)
4 | CC(C)(C)OC(=O)N1CC=C2C(C#N)=C(N)C(C#N)(C#N)C(c3cccs3)C2C1 (stereo not given) | 828 | 2.4% (inactive)
5 | CCOC(=O)Nc1cc(OC)c(OC)cc1Cc1nccc2cc(OC)c(OC)cc12 | 444 | -1.8% (inactive)
6 | Cc1cc(=O)n2nc(-c3ccccc3)sc2n1 | 563 | -1.1% (inactive)
7 | COc1cccc(C2CC(=O)Nc3c2c(=O)n(C)c(=O)n3C)c1OC (stereo not given) | 499 | 2.4% (inactive)
8 | CCOC(=O)N1CCN(c2c(N3CCc4ccccc4C3)c(=O)c2=O)CC1 | 558 | 1.2% (inactive)
9 | COC(=O)Cc1c(C)c2ccc(OCC(=O)N3CCOCC3)cc2oc1=O | 439 | 15.7% (inactive)
10 | Cc1cccc(OCC(=O)N(Cc2cccs2)C2CCS(=O)(=O)C2)c1C (stereo not given) | 220 | 2.4% (inactive)
11 | CN(C)S(=O)(=O)c1ccc(/C(O)=C2/C(=O)C(=O)N(CCN3CCCCC3)C2c2cccnc2)cc1 (stereo not given) | 391 | 5.5% (inactive)
12 | CCOC(=O)c1sc2nc(NC(=O)C3CCCCC3)sc2c1C | 570 | -0.8% (inactive)
13 | O=P1(O)C=C(c2ccccc2)NC(c2ccccc2)=C1 | 405 | 3.4% (inactive)
14 | CC1(C)NC(=O)N(CCOc2cccc(Cl)c2Cl)C1=O | 411 | -1.1% (inactive)
15 | Cn1c(=O)c2c(nc(CN3CCCCC3)n2CCc2ccccc2)n(C)c1=O | 363 | -1% (inactive)
16 | CS(=O)(=O)N1CCN(c2ccccc2NC(=O)c2ccc(-c3ccc(Cl)cc3Cl)o2)CC1 | 194 | -3.5% (inactive)
17 | CCOc1cc2[nH]c(=O)n(CCCCC(=O)NCc3ccco3)c(=O)c2cc1OCC | 394 | -17.9% (inactive)
18 | O=C(NCc1ccco1)C1(S(=O)(=O)c2ccc(Cl)cc2)CC1 | 412 | 1.1% (inactive)
19 | O=C(Nn1c(C2CC2)nc2ccccc2c1=O)c1ccco1 | 579 | -12.1% (inactive)
20 | COCCCN1C(=O)C(=O)/C(=C(/O)c2ccc(OCC(C)C)cc2C)C1c1cccnc1 (stereo not given) | 299 | -2.4% (inactive)

Row | Compound | cell count | inhibition
21 | CCn1c2ccccc2c2cc(Nc3cc(C)nc4ncnn34)ccc21 | 513 | 8.5% (inactive)
22 | COc1cc(NC(=O)C2CCCN2S(=O)(=O)c2cccc3cccnc23)cc(OC)c1OC (stereo not given) | 667 | 0.6% (inactive)
23 | CCOc1ccc(Cn2nnc(C(=O)NCc3ccc(OC)cc3)c2N)cc1 | 509 | -1.3% (inactive)
24 | CCOC(=O)c1[nH]c(C)c(C(=O)NCc2ccccn2)c1C | 664 | -2.8% (inactive)
25 | COc1ccc2cc(C#N)c(SCC(=O)N3CCCC3)nc2c1 | 514 | -2.1% (inactive)
26 | Cc1ccccc1Nc1cc2ccccc2c(=O)[nH]1 | 481 | -12.2% (inactive)
27 | O=C(CNc1ccc(Oc2ccccc2)cc1)N1CCOCC1 | 622 | -26.3% (inactive)
28 | CCCOC(=O)C1C2C=CC3(CN(c4cccc(Cl)c4)C(=O)C13)O2 (stereo not given) | 743 | -5.5% (inactive)
29 | COc1cc(NC(=O)c2cc(CC(C)C)on2)c(OC)cc1Cl | 558 | -6% (inactive)
30 | O=S(=O)(Nc1ccccn1)c1ccc(Oc2ccccc2)cc1 | 248 | -6.3% (inactive)
31 | O=C(c1cc2ccccc2oc1=O)N1CCN(c2ccc(N3CCOCC3)nn2)CC1 | 490 | -6.9% (inactive)
32 | Cc1ccc(-c2nc(CS(=O)CC(=O)NCCN(CC(C)C)CC(C)C)c(C)o2)cc1 (stereo not given) | 716 | -7.2% (inactive)
33 | O=c1ccc(S(=O)(=O)N2CCC(Cc3ccccc3)CC2)c[nH]1 | 451 | 0% (inactive)
34 | O=C(NCCC1=CCCCC1)C1CC(=O)N(C2CCCCCC2)C1 (stereo not given) | 645 | -4.4% (inactive)
35 | Cc1nn(C(=O)c2ccoc2C)c(N)c1-c1ccccc1 | 764 | -1.1% (inactive)
36 | Cc1nnc(N2C(=O)c3oc4ccccc4c(=O)c3C2c2ccco2)s1 (stereo not given) | 804 | -5.5% (inactive)
37 | O=c1[nH]c2sc3c(c2c2nncn12)CCCC3 | 420 | 11.2% (inactive)
38 | C=COC(=O)CSc1snc(SCC(=O)OC)c1C#N | 300 | -6.3% (inactive)
39 | COc1ccc(-n2c(=O)c3c4c(sc3n3c(C)nnc23)CCCC4)cc1 | 415 | 3.3% (inactive)
40 | CCOC(=O)N1CCC(NC(=O)Cn2ncc3c4ccccc4n(C)c3c2=O)CC1 | 557 | -1% (inactive)

Experiment: inhibitors of mutant huntingtin aggregation, primary screen, imaging, exon1htt(103Q)mCFP cells, high-content imaging (AID 483;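 active means visual image review flags a hit and inhibition of aggregation exceeds 20%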;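 further: compound exposure lasted 3 days before fixation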;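 on nuclei count: percent of the per-plate median nuclei count of sample wells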)
Conditions: exon1htt(103Q)mCFP cell line, aggregate imaging, at 2 µM; inhibition of aggregation: stronger effect = higher value; nuclei count: measured here: cell count, toxicity

Row | Compound | inhibition of aggregation | nuclei count
41 | CCc1nc(NCCCN2CCOCC2)c2oc3ccccc3c2n1 | -12.6% (inactive) | 106%
42 | CCOC(=O)N1CCN(C(=O)CSc2cc(C)nc3c(-c4ccccc4OC)c(C)nn23)CC1 | -34.4% (inactive) | 122%
43 | O=C1c2ccccc2C(=O)N1CNc1ccccc1 | -3.7% (inactive) | 112%
44 | CC(C)(C)OC(=O)N1CC=C2C(C#N)=C(N)C(C#N)(C#N)C(c3cccs3)C2C1 (stereo not given) | 16.5% (inactive) | 102%
45 | CCOC(=O)Nc1cc(OC)c(OC)cc1Cc1nccc2cc(OC)c(OC)cc12 | -1.2% (inactive) | 111%
46 | Cc1cc(=O)n2nc(-c3ccccc3)sc2n1 | -4.1% (inactive) | 106%
47 | COc1cccc(C2CC(=O)Nc3c2c(=O)n(C)c(=O)n3C)c1OC (stereo not given) | -11.6% (inactive) | 39.6%
48 | CCOC(=O)N1CCN(c2c(N3CCc4ccccc4C3)c(=O)c2=O)CC1 | 13.2% (inactive) | 102%
49 | COC(=O)Cc1c(C)c2ccc(OCC(=O)N3CCOCC3)cc2oc1=O | 7.7% (inactive) | 113%
50 | Cc1cccc(OCC(=O)N(Cc2cccs2)C2CCS(=O)(=O)C2)c1C (stereo not given) | 0.4% (inactive) | 88.1%
51 | CN(C)S(=O)(=O)c1ccc(/C(O)=C2/C(=O)C(=O)N(CCN3CCCCC3)C2c2cccnc2)cc1 (stereo not given) | 5.7% (inactive) | 88.2%
52 | CCOC(=O)c1sc2nc(NC(=O)C3CCCCC3)sc2c1C | 4.6% (inactive) | 92.9%
53 | O=P1(O)C=C(c2ccccc2)NC(c2ccccc2)=C1 | -6.9% (inactive) | 92.3%
54 | CC1(C)NC(=O)N(CCOc2cccc(Cl)c2Cl)C1=O | 1.3% (inactive) | 98%
55 | Cn1c(=O)c2c(nc(CN3CCCCC3)n2CCc2ccccc2)n(C)c1=O | -29.9% (inactive) | 79%
56 | CS(=O)(=O)N1CCN(c2ccccc2NC(=O)c2ccc(-c3ccc(Cl)cc3Cl)o2)CC1 | 32.9% (active) | 72.7%
57 | CCOc1cc2[nH]c(=O)n(CCCCC(=O)NCc3ccco3)c(=O)c2cc1OCC | -0.5% (inactive) | 117%
58 | O=C(NCc1ccco1)C1(S(=O)(=O)c2ccc(Cl)cc2)CC1 | -16% (inactive) | 120%
59 | O=C(Nn1c(C2CC2)nc2ccccc2c1=O)c1ccco1 | 9.9% (inactive) | 95.2%
60 | COCCCN1C(=O)C(=O)/C(=C(/O)c2ccc(OCC(C)C)cc2C)C1c1cccnc1 (stereo not given) | -8.7% (inactive) | 109%

Row | Compound | inhibition of aggregation | nuclei count
61 | CCn1c2ccccc2c2cc(Nc3cc(C)nc4ncnn34)ccc21 | 7.5% (inactive) | 3%
62 | COc1cc(NC(=O)C2CCCN2S(=O)(=O)c2cccc3cccnc23)cc(OC)c1OC (stereo not given) | 15.1% (inactive) | 77.6%
63 | CCOc1ccc(Cn2nnc(C(=O)NCc3ccc(OC)cc3)c2N)cc1 | 15.4% (inactive) | 72.5%
64 | CCOC(=O)c1[nH]c(C)c(C(=O)NCc2ccccn2)c1C | -6.6% (inactive) | 87.7%
65 | COc1ccc2cc(C#N)c(SCC(=O)N3CCCC3)nc2c1 | -17.8% (inactive) | 116%
66 | Cc1ccccc1Nc1cc2ccccc2c(=O)[nH]1 | -19.5% (inactive) | 102%
67 | O=C(CNc1ccc(Oc2ccccc2)cc1)N1CCOCC1 | 2.1% (inactive) | 103%
68 | CCCOC(=O)C1C2C=CC3(CN(c4cccc(Cl)c4)C(=O)C13)O2 (stereo not given) | -3.6% (inactive) | 95.4%
69 | COc1cc(NC(=O)c2cc(CC(C)C)on2)c(OC)cc1Cl | 13.1% (inactive) | 95.8%
70 | O=S(=O)(Nc1ccccn1)c1ccc(Oc2ccccc2)cc1 | 0.4% (inactive) | 59.1%
71 | O=C(c1cc2ccccc2oc1=O)N1CCN(c2ccc(N3CCOCC3)nn2)CC1 | 0.1% (inactive) | 104%
72 | Cc1ccc(-c2nc(CS(=O)CC(=O)NCCN(CC(C)C)CC(C)C)c(C)o2)cc1 (stereo not given) | 21.6% (inactive) | 134%
73 | O=c1ccc(S(=O)(=O)N2CCC(Cc3ccccc3)CC2)c[nH]1 | -8.8% (inactive) | 103%
74 | O=C(NCCC1=CCCCC1)C1CC(=O)N(C2CCCCCC2)C1 (stereo not given) | -46.5% (inactive) | 45.9%
75 | Cc1nn(C(=O)c2ccoc2C)c(N)c1-c1ccccc1 | -13.8% (inactive) | 132%
76 | Cc1nnc(N2C(=O)c3oc4ccccc4c(=O)c3C2c2ccco2)s1 (stereo not given) | 8.3% (inactive) | 98.1%
77 | O=c1[nH]c2sc3c(c2c2nncn12)CCCC3 | 13.5% (inactive) | 108%
78 | C=COC(=O)CSc1snc(SCC(=O)OC)c1C#N | 11.1% (inactive) | 102%
79 | COc1ccc(-n2c(=O)c3c4c(sc3n3c(C)nnc23)CCCC4)cc1 | 4.3% (inactive) | 100%
80 | CCOC(=O)N1CCC(NC(=O)Cn2ncc3c4ccccc4n(C)c3c2=O)CC1 | -0.9% (inactive) | 98.6%
